40 compounds from PubChem BioAssay can be followed below.

Each structure is given as a SMILES string. For part of these data: Entries with a potency or affinity are not part of this list. Activity calls are given as the source filed them. Unless noted, the limit is not given here; nearly all actives have IC50 up to about 0.98 µM.

Test system in the first assay: not listed separately
Kind of assay: inhibition of 3D7 malaria parasite growth – strain 3D7 (AID 2306; call rule not given here;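 also: 0% = DMSO wells and 100% = chloroquine plus artemisinin control wells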). To be noted: P. falciparum 3D7 erythrocytic growth, LDH absorbance, 72 h; at 2 µM; stronger effect = higher value.
For `Cc1[nH]c(C)c(-c2ccc(C(=O)c3ccccc3)cc2)c(=O)c1Br`, the growth inhibition is 95% (active).

Regarding `Cc1cnc(C(=O)Nc2ccc(-c3cccc(-c4nc5ccccc5[nH]4)c3)cc2)cn1`, the growth inhibition is 93% (active).

`FC(F)(F)c1ccc2nc(-c3ccc(-c4cccc(CN5CCN(c6ccncc6)CC5)c4)cc3)[nH]c2c1`: the growth inhibition is 101% (active).

`O=C(c1cccs1)N(Cc1cccc(-c2ccc(CNCCc3ccccc3)cc2)c1)C1CCN(Cc2ccccc2)CC1`: the growth inhibition was 95% (active).

Turning to `CCN(CC)CCN(Cc1ccc(-c2ccc(C(F)(F)F)cc2)cc1)C(=O)c1c[nH]c2ccc(Br)cc12`, the growth inhibition was 90% (active).

Take `Cc1ccc(S(=O)(=O)NC2=NC(C)(C)N(OCc3ccc(Cl)c(Cl)c3)C(N)=N2)cc1`: the growth inhibition is 88% (active).

For the compound `COc1ccc(NC(=O)Nc2nc3ccccc3s2)cc1N1CCN(C)CC1`, the growth inhibition was 95% (active).

`CCN1CCC(N(Cc2ccc(-c3ccc(C(F)(F)F)s3)cc2)C(=O)Cn2c(CCc3cccc(F)c3F)nc(=O)c3ccccc32)CC1`: the growth inhibition was 93% (active).

Take `CC(C)c1cc(C(=O)N[C@@H](Cc2ccccc2)[C@H](O)CNC2CCCCC2)cc(N2CCCC2=O)c1`: the growth inhibition is 101% (active).

In the case of `Cc1ccc(NC(=O)c2ccc3nccnc3c2)cc1OC1CCN(Cc2ccc(F)cc2)CC1`, the growth inhibition is 87% (active).

Regarding `CC(=O)Nc1ccc(CCNC(C)Cc2ccc(C(=O)Nc3ccc(CC(C)NCCc4cccc(Cl)c4)cc3)cc2)cc1` (stereo unspecified), the growth inhibition is 100% (active).

Consider `CN(C)Cc1cccc(-c2ccc(NC(=O)c3ccc4c(=O)n(CCN5CCCCC5)cnc4c3)cc2)c1`, for which the growth inhibition is 101% (active).

Take `CCCCCCOc1ccc(C(=O)NCCCC2CCN(CCCCCNC(=O)C=Cc3ccc(Cl)c(Cl)c3)CC2)cc1`: the growth inhibition was 94% (active).

For the compound `COc1cc(NC(=O)NC(CCN2CCC3(CCc4ccccc43)CC2)c2ccc(Cl)c(Cl)c2)cc(OC)c1OC` (stereo unspecified), the growth inhibition was 90% (active).

Turning to `Nc1nc(N)c2c(ccc3c2ccn3Cc2ccc(-c3ccccc3)cc2)n1`, the growth inhibition is 98% (active).

On to `COc1ccc(-c2ccc(NC(=O)c3ccc(F)cc3)cc2)cc1CNC(C)C`, for which the growth inhibition is 97% (active).

`O=c1cc(NCCCNCc2cc3ccc(Br)cc3s2)[nH]c2ccccc12`: the growth inhibition is 92% (active).

With `O=C(NCC1CCC(C(=O)NCc2cccc(C(F)(F)F)c2)CC1)c1ccc(O)c(-c2ccc(Cl)c(Cl)c2)c1` (stereo unspecified), the growth inhibition was 98% (active).

With `COc1ccc(-c2cc(-c3nc4ccc(CN)cc4[nH]3)c(=O)n(C)c2)cc1OC`, the growth inhibition was 85% (active).

For `CCCC(CCC)n1ccc2c3c(N)nc(N)nc3ccc21`, the growth inhibition is 98% (active).

For `CC(C)(C)c1ccc(NC(=O)c2ccc(CN3CCCN(Cc4ccsc4)CC3)cc2)cc1`, the growth inhibition was 96% (active).

For `CN(C)Cc1cccc(CNC(=O)c2sccc2OCc2ccc(Cl)cc2)c1`, the growth inhibition was 90% (active).

Turning to `COc1cccc(NC(=O)c2nc(N3CCN(c4ccncc4)CC3)ccc2Cl)c1`, the growth inhibition was 97% (active).

As for `O=C(Nc1cccc(-c2cccc(-c3nc4ccc(C(F)(F)F)cc4[nH]3)c2)c1)Nc1ccc(F)c(F)c1F`, the growth inhibition was 99% (active).

In the case of `COc1cc2nc(N3CCC(c4ccccc4)CC3)nc(NCc3ccc(=O)[nH]c3)c2cc1OC`, the growth inhibition is 100% (active).

`Cc1cc(=O)c(-c2ccc(Oc3cccc(Cl)c3)cc2)c(C)[nH]1`: the growth inhibition was 95% (active).

The next assay deals with Calcium-dependent protein kinase 1 (Plasmodium falciparum (isolate 3D7)) (UniProt P62344). The assay can be described thus: PfCDPK1 kinase inhibitors, biochemical, TCAMS library (AID 1159585).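 Also: inhibitors leave more ATP so luminescence rises with inhibition.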 To be noted: recombinant PfCDPK1, Kinase-Glo ATP depletion luminescence.
Chain of Calcium-dependent protein kinase 1 (Plasmodium falciparum (isolate 3D7)) (P62344 whole entry, looked up): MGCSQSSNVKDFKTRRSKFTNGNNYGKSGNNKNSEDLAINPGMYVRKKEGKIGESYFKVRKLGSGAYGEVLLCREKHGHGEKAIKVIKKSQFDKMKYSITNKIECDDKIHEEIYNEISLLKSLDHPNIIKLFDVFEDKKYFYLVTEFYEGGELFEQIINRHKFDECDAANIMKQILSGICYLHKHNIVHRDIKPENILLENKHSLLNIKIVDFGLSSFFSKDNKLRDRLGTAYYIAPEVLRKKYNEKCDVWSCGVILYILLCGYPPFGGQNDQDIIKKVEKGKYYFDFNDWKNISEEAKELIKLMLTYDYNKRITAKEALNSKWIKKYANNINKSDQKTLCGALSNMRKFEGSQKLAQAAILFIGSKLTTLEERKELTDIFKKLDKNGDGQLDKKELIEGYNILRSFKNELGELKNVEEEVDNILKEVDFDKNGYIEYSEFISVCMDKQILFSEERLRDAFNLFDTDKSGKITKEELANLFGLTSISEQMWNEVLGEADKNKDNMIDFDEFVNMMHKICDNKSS
As to `O=C(Nc1nc2cc(S(=O)(=O)NCCc3ccc(F)cc3)ccc2n1CCCn1ccnc1)c1ccc(Cl)cc1`, the result was inactive.

Consider `Cc1[nH]c(C)c(C(F)(F)F)c(=O)c1-c1ccc(Oc2ccc(OC(F)(F)F)cc2)cc1`, for which the outcome was inactive.

Consider `COc1ccc(CNCc2cccc(-c3cccc(-c4nc5c(C)cccc5[nH]4)c3)c2)cc1`, for which the result was inactive.

In the case of `CC(C)(C)c1ccc(C(=O)NC2CCC(CCN3CCc4ccc(S(C)(=O)=O)cc4CC3)CC2)cc1C(F)(F)F` (stereo unspecified), the result was inactive.

With `CCCCCCc1cc(Oc2c(I)cc(C[C@H](N)C(=O)O)cc2I)ccc1O`, the result was inactive.

For `CN(C)Cc1cccc(-c2ccc3ccnc(N)c3c2)c1`, the result was inactive.

On to `CN1CCN(CCc2ccc3nc(-c4csc(Cc5cc(Cl)ccc5OCc5ccccc5)n4)[nH]c3c2)CC1`, for which the outcome was inactive.

As for `COc1ccc(C=NNc2ccnc3cc(F)c(C)cc23)c2ccccc12`, the result was inactive.

On to `Cc1nc(N)nc(N)c1OCc1cccc2c1ccc1ccccc12`, for which the result was inactive.

`Cc1nc(Nc2ccc(F)cc2)nc(N2CCc3cc(O)ccc3C2C)c1C` (stereo unspecified): the outcome was inactive.

Consider `CNc1ccc(CNCc2ccc(-c3ccc(-c4nc5ccc(C(F)(F)F)cc5[nH]4)s3)cc2)cc1`, for which the result was inactive.

Turning to `NCc1ccc(CNCc2cccc(-c3ccc(-c4nc5ccccc5[nH]4)cc3)c2)cc1`, the result was inactive.

Regarding `CCN(CC)Cc1ccc2c(=O)cc(CCc3cccc(F)c3F)n(CC(=O)N(Cc3ccc(-c4ccc(C(F)(F)F)cc4)cc3)C(C)C)c2c1`, the result was inactive.

Take `O=C(/C=C/c1ccc(Cl)c(Cl)c1)NCCCCCCN1CCN(C(=O)Nc2ccc(C(F)(F)F)cc2)CC1`: the result was inactive.

With `Cc1[nH]c(C)c(-c2ccc(C(=O)c3ccccc3)cc2)c(=O)c1Br`, the outcome was inactive.

With `Cc1cnc(C(=O)Nc2ccc(-c3cccc(-c4nc5ccccc5[nH]4)c3)cc2)cn1`, the outcome was inactive.

Take `FC(F)(F)c1ccc2nc(-c3ccc(-c4cccc(CN5CCN(c6ccncc6)CC5)c4)cc3)[nH]c2c1`: the outcome was inactive.

Turning to `O=C(c1cccs1)N(Cc1cccc(-c2ccc(CNCCc3ccccc3)cc2)c1)C1CCN(Cc2ccccc2)CC1`, the result was inactive.

Turning to `CCN(CC)CCN(Cc1ccc(-c2ccc(C(F)(F)F)cc2)cc1)C(=O)c1c[nH]c2ccc(Br)cc12`, the outcome was inactive.

Take `Cc1ccc(S(=O)(=O)NC2=NC(C)(C)N(OCc3ccc(Cl)c(Cl)c3)C(N)=N2)cc1`: the outcome was inactive.

For the compound `COc1ccc(NC(=O)Nc2nc3ccccc3s2)cc1N1CCN(C)CC1`, the result was inactive.

Consider `CCN1CCC(N(Cc2ccc(-c3ccc(C(F)(F)F)s3)cc2)C(=O)Cn2c(CCc3cccc(F)c3F)nc(=O)c3ccccc32)CC1`, for which the result was inactive.

As for `CC(C)c1cc(C(=O)N[C@@H](Cc2ccccc2)[C@H](O)CNC2CCCCC2)cc(N2CCCC2=O)c1`, the outcome was inactive.

Take `Cc1ccc(NC(=O)c2ccc3nccnc3c2)cc1OC1CCN(Cc2ccc(F)cc2)CC1`: the result was inactive.

As to `CC(=O)Nc1ccc(CCNC(C)Cc2ccc(C(=O)Nc3ccc(CC(C)NCCc4cccc(Cl)c4)cc3)cc2)cc1` (stereo unspecified), the result was inactive.

Turning to `CN(C)Cc1cccc(-c2ccc(NC(=O)c3ccc4c(=O)n(CCN5CCCCC5)cnc4c3)cc2)c1`, the result was inactive.

Regarding `CCCCCCOc1ccc(C(=O)NCCCC2CCN(CCCCCNC(=O)C=Cc3ccc(Cl)c(Cl)c3)CC2)cc1`, the result was inactive.

With `COc1cc(NC(=O)NC(CCN2CCC3(CCc4ccccc43)CC2)c2ccc(Cl)c(Cl)c2)cc(OC)c1OC` (stereo unspecified), the outcome was inactive.

As to `Nc1nc(N)c2c(ccc3c2ccn3Cc2ccc(-c3ccccc3)cc2)n1`, the outcome was inactive.

With `COc1ccc(-c2ccc(NC(=O)c3ccc(F)cc3)cc2)cc1CNC(C)C`, the outcome was inactive.

For `O=c1cc(NCCCNCc2cc3ccc(Br)cc3s2)[nH]c2ccccc12`, the result was inactive.

As to `O=C(NCC1CCC(C(=O)NCc2cccc(C(F)(F)F)c2)CC1)c1ccc(O)c(-c2ccc(Cl)c(Cl)c2)c1` (stereo unspecified), the result was inactive.

As to `COc1ccc(-c2cc(-c3nc4ccc(CN)cc4[nH]3)c(=O)n(C)c2)cc1OC`, the outcome was inactive.

For `CCCC(CCC)n1ccc2c3c(N)nc(N)nc3ccc21`, the outcome was inactive.

For the compound `CC(C)(C)c1ccc(NC(=O)c2ccc(CN3CCCN(Cc4ccsc4)CC3)cc2)cc1`, the result was inactive.

For the compound `CN(C)Cc1cccc(CNC(=O)c2sccc2OCc2ccc(Cl)cc2)c1`, the outcome was inactive.

Turning to `COc1cccc(NC(=O)c2nc(N3CCN(c4ccncc4)CC3)ccc2Cl)c1`, the result was inactive.

As for `O=C(Nc1cccc(-c2cccc(-c3nc4ccc(C(F)(F)F)cc4[nH]3)c2)c1)Nc1ccc(F)c(F)c1F`, the result was inactive.

Turning to `COc1cc2nc(N3CCC(c4ccccc4)CC3)nc(NCc3ccc(=O)[nH]c3)c2cc1OC`, the outcome was inactive.

Take `Cc1cc(=O)c(-c2ccc(Oc3cccc(Cl)c3)cc2)c(C)[nH]1`: the outcome was inactive.
